The results in this text go back to PubChem BioAssay.

Experiment [1] has as its system Plasmodium falciparum Sir2 (PF13_0152, Sir2A). Briefly: pfSir2 binders on small-molecule microarrays, primary screen, biochemical, small-molecule microarray, 635 nm fluorescence (AID 1098).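 Note: score merges spot fluorescence intensity with its signal-to-noise ratio.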 Conditions: small-molecule microarray binding, fluorescence 635 nm; higher = more signal.
A short description of experiment [2]: small-molecule microarray binders of probe aDKK1, primary screen, biochemical, biotinylated probe, 635/667 nm fluorescence (AID 1099).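 Note: score merges 667nm spot fluorescence with signal to noise across triplicate slides; reference of the scale not given here.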 The settings on record: higher = more signal.
Experiment [3] can be described thus: small-molecule microarray binders of probe aCHRDL2, primary screen, biochemical, biotinylated probe, 635/667 nm fluorescence (AID 1100). Conditions: higher = more signal.
The nature of experiment [4]: splicing luciferase reporter signal modulators, primary screen, spliceosome inhibition project, cell-based, HEK293, splice +/- reporter (AID 1101).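 Note: HEK293 cells carrying a splicing-competent luciferase reporter gene; test concentration not given here.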 The settings on record: luminescence, 24 h, higher = more signal, called active from +8 up or from −8 down. A general note: A reporter such as luciferase makes a cellular process visible.
Experiment [5] concerns the target Fibroblast growth factor 10 (Homo sapiens) (UniProt O15520). Briefly: FGF10 binders on small-molecule microarrays, primary screen, biochemical, small-molecule microarray, 635 nm fluorescence (AID 1102). Conditions: FGF10 binding, fluorescence 635 nm, higher = more signal.
The test system of experiment [6] is glycogen synthase kinase-3 (GSK3A per assay name; protocol says GSK3B). The experiment in a line: GSK3 binders on small-molecule microarrays, primary screen, biochemical, small-molecule microarray, 635 nm fluorescence, GSK3A (AID 1103). Note: the record names both GSK3A and GSK3B. The settings on record: small-molecule microarray binding, fluorescence 635 nm; higher = more signal.
Experiment [7] deals with Epidermal growth factor receptor (Homo sapiens) (UniProt P00533). Briefly: EGFR binders on small-molecule microarrays, primary screen, biochemical, small-molecule microarray, 635 nm fluorescence (AID 1104).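 Note: score merges 667 nm emission intensity with spot signal to noise over triplicate slides.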 Conditions: EGFR binding, higher = more signal.
Sequence of Epidermal growth factor receptor (Homo sapiens) (P00533 whole entry, looked up): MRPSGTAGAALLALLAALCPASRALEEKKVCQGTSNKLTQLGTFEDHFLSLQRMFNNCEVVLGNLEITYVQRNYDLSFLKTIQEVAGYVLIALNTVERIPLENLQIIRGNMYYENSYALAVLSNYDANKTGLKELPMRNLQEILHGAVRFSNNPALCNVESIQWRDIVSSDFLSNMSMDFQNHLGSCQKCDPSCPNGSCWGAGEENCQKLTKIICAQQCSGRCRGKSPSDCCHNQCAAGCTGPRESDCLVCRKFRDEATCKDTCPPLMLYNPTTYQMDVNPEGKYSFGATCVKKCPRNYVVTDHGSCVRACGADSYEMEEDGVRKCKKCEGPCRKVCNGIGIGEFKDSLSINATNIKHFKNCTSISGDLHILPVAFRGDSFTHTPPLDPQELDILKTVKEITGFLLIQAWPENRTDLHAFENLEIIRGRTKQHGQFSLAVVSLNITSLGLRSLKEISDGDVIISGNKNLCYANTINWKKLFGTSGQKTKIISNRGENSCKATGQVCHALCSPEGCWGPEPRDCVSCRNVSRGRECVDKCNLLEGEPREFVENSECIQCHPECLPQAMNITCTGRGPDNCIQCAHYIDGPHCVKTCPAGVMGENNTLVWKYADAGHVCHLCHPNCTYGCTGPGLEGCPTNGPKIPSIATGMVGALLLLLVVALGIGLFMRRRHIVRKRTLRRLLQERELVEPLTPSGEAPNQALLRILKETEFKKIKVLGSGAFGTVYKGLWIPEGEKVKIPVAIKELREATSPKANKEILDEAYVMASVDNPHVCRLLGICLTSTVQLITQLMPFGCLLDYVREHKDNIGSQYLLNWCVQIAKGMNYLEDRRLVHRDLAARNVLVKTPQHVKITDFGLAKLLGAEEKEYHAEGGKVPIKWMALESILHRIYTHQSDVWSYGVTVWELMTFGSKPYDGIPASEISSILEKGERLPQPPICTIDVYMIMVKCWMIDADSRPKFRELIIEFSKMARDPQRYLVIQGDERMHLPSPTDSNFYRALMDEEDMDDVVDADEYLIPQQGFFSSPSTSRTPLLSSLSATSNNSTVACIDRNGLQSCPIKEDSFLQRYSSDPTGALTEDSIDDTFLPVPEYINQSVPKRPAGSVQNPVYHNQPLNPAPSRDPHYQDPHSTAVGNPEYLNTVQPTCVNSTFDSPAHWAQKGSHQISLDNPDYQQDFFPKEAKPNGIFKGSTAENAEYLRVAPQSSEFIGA
In experiment [8] the target is Follistatin-related protein 3 (Homo sapiens) (UniProt O95633). The experiment in a line: FSTL3 binders on small-molecule microarrays, primary screen, biochemical, small-molecule microarray, 635 nm fluorescence (AID 1105).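 Note: score merges emission near 667 nm and signal to noise per printed spot across three slides.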 Conditions: FSTL3 binding, higher = more signal.
Sequence of Follistatin-related protein 3 (Homo sapiens) (O95633 whole entry, looked up): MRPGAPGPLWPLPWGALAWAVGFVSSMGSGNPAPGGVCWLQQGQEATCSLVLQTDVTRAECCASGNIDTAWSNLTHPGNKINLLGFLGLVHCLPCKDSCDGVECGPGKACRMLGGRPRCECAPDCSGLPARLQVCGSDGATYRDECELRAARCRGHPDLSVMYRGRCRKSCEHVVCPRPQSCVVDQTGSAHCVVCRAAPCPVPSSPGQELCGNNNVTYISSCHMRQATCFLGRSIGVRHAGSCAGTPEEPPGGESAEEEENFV
Experiment [9] concerns the target Dickkopf-related protein 1 (Homo sapiens) (UniProt O94907). The experiment in a line: DKK1 binders on small-molecule microarrays, primary screen, biochemical, small-molecule microarray, 635 nm fluorescence scan (AID 1106).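 Note: score merges emission near 667 nm with signal to noise over three replicate slides.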 The settings on record: DKK1 binding, higher = more signal.
Experiment [10] has as its system Inhibin beta A chain (activin A). The experiment in a line: INHBA (activin A) binders on microarrays, primary screen, biochemical, small-molecule microarray, 635 nm fluorescence scan (AID 1107).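 Note: mouse activin A protein probed at 4.33 µg/mL on printed slides; score merges bound-protein fluorescence near 667 nm with spot signal-to-noise.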 The settings on record: small-molecule microarray binding, higher = more signal.

Calls of active or inactive are those of the source.

Sequence of Fibroblast growth factor 10 (Homo sapiens) (O15520 whole entry, looked up): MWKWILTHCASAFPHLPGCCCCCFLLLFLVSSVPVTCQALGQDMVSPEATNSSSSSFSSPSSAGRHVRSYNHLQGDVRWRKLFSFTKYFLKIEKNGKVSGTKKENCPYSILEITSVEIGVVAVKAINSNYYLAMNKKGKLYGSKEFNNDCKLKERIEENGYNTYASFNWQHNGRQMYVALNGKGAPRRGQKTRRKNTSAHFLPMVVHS
Sequence of Dickkopf-related protein 1 (Homo sapiens) (O94907 whole entry, looked up): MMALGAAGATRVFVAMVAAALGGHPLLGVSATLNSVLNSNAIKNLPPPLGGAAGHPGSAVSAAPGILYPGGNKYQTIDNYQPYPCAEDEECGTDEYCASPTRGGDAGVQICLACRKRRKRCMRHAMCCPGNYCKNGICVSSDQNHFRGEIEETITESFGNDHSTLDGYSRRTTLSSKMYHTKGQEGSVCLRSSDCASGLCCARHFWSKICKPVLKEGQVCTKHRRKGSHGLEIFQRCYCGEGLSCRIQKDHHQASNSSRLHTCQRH

As for `[N-]=[N+]=NCc1ccccc1[C@H]1OC(c2ccc(OCCCO)cc2)=N[C@@]1(Cc1ccccc1N=[N+]=[N-])C(=O)NCCN1CCOCC1`, the composite z-score was 0.879 in [1]; 0.901 in experiment [2]; 1.15 in experiment [3]; 1.26 in experiment [5]; 1.3 in [6]; 0.558 in experiment [7]. Besides, the composite z-score in [8] turned out to be 1.32; in experiment [9], 0.136; in [10], 0.511. Besides, the z-score in [4] is -0.44 (inactive).
For the compound `CO[C@H]1O[C@H](CO)[C@@H](OC(=O)Nc2ccc(C(F)(F)F)cc2)[C@H](OC(=O)Nc2ccccc2)[C@H]1OC(=O)Nc1ccccc1`, the composite z-score in experiment [1] was found to be 1.61; in experiment [2], 0.995; in experiment [3] it was 0.832; in experiment [5], 1.33; in experiment [6], 1.33; in experiment [7], 0.375. Also, the composite z-score turned out to be 1.2 in experiment [8], 0.0148 in experiment [9] and 0.0729 in experiment [10]. The z-score in [4] was -0.624 (inactive).
Consider `COc1ccc(CCNC(=O)[C@@H]2c3ccccc3C(=O)N(Cc3ccccc3)[C@H]2c2ccc(CO)cc2)cc1`, for which the composite z-score in experiment [1] is 1.23; in [2], -0.0548; in experiment [3], 0.693; in experiment [5] it was 0.847; in experiment [6], 0.432; in experiment [7] it was -0.25. Also, the composite z-score is 0.84 in experiment [8], -0.0051 in [9] and 0.309 in experiment [10]. The z-score in [4] was -0.575 (inactive).
For the compound `COCC1=C([C@H](O)CCc2ccccc2)[C@H](CO)[C@@H]2C(=O)N(C)C(=O)[C@@H]2C1`, the composite z-score in [1] is -0.129; in [2], -0.541; in experiment [3] it was -0.578; in experiment [5], 0.397; in [6] it was 0.189; in experiment [7], 0.456. The figures for the composite z-score in experiment [8], in experiment [9] and in [10] were 0.0826, 0.408 and 0.42, respectively. For the same compound, the z-score in experiment [4] was 0.559 (inactive).
`C=C(/C(=C/C[C@@H](OC(C)=O)c1ccccc1OCCO)c1cnc2ccccc2c1)C(C)C`: the composite z-score was 0.85 in experiment [1]; -0.0495 in experiment [2]; 0.168 in experiment [3]; 1.22 in [5]; 0.312 in [6]; 0.038 in experiment [7]. In addition, the composite z-score in experiment [8] was 1.15; in experiment [9] it was 0.331; in experiment [10], 1.7. The z-score in experiment [4] was -0.333 (inactive).
Turning to `COCCOC(=O)N1C(=O)[C@@]2(c3cc(C#Cc4ccc(OC)cc4)ccc31)[C@H](C(=O)N1CCc3cc(OC)c(OC)cc3C1)[C@H]1C(=O)O[C@H](c3ccccc3)[C@H](c3ccccc3)N1[C@@H]2c1ccc(O)cc1`, the composite z-score is 0.404 in [1]; -0.0986 in experiment [2]; -0.107 in [3]; 1.06 in experiment [5]; 1.21 in experiment [6]; 0.465 in experiment [7]. Further, the values for the composite z-score in [8], in [9] and in [10] were 0.649, 0.644 and 0.837, respectively. Moreover, in [4], the z-score was -0.318 (inactive).
In the case of `CCC[C@@H]1C[C@@]1(CCC)[C@@H](NC(=O)c1ccco1)c1ccc(Cl)cc1`, the composite z-score in experiment [1] is -0.585; in experiment [2] it was -0.0347; in experiment [3], 0.762; in [5], 0.14; in experiment [6], -2.1; in experiment [7] it was -0.414. Moreover, the composite z-score in experiment [8] was -0.722; in experiment [9], -0.366; in experiment [10], 0.447. Besides, the z-score in [4] was -3.52 (inactive).
On to `CCCc1cc2c(n1Cc1ccc(OC)cc1)C(C)C1CN(C(=O)c3ccccc3)C(C)(C(=O)OC)C21` (stereo not given), for which the composite z-score in experiment [1] was 0.862; in [2], 1.27; in [3], 1.59; in experiment [5] it was 0.303; in experiment [6], 0.482; in experiment [7], -0.409. Further, the composite z-score was 0.324 in experiment [8], -1.71 in experiment [9] and 1.43 in experiment [10]. In [4], the z-score was -1.94 (inactive).
As to `COc1ccccc1CN1C(=O)c2ccccc2[C@](Cc2ccccc2I)(C(=O)NCCN2CCOCC2)[C@@H]1c1ccc(CO)cc1`, the composite z-score is 1.62 in experiment [1]; -0.0631 in experiment [2]; 0.227 in experiment [3]; 1.02 in experiment [5]; 1.31 in [6]; 1.05 in [7]. For the same compound, the composite z-score in experiment [8] is 1.46; in experiment [9] it was 0.635; in experiment [10], 0.437. In experiment [4], the z-score was 0.233 (inactive).
With `CCOC(=O)C1=CCC(c2cccc(Cl)c2)O1` (stereo not given), the composite z-score in [1] was 0.355; in experiment [2], 0.14; in experiment [3] it was -0.0411; in experiment [5], 0.235; in experiment [6] it was 0.0617; in experiment [7] it was -0.62. Besides, the composite z-score in experiment [8] was -0.275; in experiment [9], -0.504; in experiment [10] it was 0.154. The z-score in experiment [4] was -1.29 (inactive).
For `C=C(COC)C(=O)CC[C@H](OC(=O)c1ccccc1-c1ccccc1C(=O)O)c1ccc(OCCO)cc1`, the composite z-score is 1.53 in [1]; -0.203 in experiment [2]; 0.0518 in experiment [3]; 1.35 in [5]; 0.667 in experiment [6]; -0.237 in [7]. Further, the composite z-score in experiment [8] amounted to 1.05; in experiment [9], 0.701; in [10], 1.1. The z-score in experiment [4] was 0.287 (inactive).
For `CC(C)(C)N1CC=CC23O[C@@H]4C=CCCOC(=O)C4[C@H]2C(=O)N(CCCO)[C@@H]3C1=O` (stereo not given in full), the composite z-score was -0.992 in experiment [1]; 1.43 in [2]; -0.0642 in experiment [3]; -0.681 in experiment [5]; -0.764 in experiment [6]; -0.608 in experiment [7]. In addition, the composite z-score in [8] is -0.788; in [9] it was -0.0177; in experiment [10] it was 1.38. For the same compound, the z-score in experiment [4] was -1.1 (inactive).
Turning to `COC(=O)[C@@]1(Cc2ccc(OC)cc2)[C@H]2c3cc(C(=O)N4CCCC4)n(Cc4ccc(C)o4)c3C[C@H]2CN1C(=O)c1ccccc1`, the composite z-score in experiment [1] came to 1.34; in [2] it was 0.839; in experiment [3], 0.751; in experiment [5], 1.24; in [6] it was 1.09; in [7], 0.232. For the same compound, the composite z-score is 1.32 in experiment [8], -0.0427 in experiment [9] and 1.19 in [10]. Also, in experiment [4], the z-score was -0.293 (inactive).
Consider `CN(C)C(=O)[C@]1(Cc2ccccc2N=[N+]=[N-])N=C(c2ccc(OCCCO)cc2)O[C@@H]1c1ccccc1CN=[N+]=[N-]`, for which the composite z-score turned out to be 0.43 in experiment [1]; 0.189 in [2]; 0.279 in [3]; 1.38 in [5]; 1.32 in experiment [6]; 0.243 in experiment [7]. Besides, the composite z-score in experiment [8] was found to be 1.3; in experiment [9] it was 0.825; in experiment [10], 0.764. Further, in experiment [4], the z-score is -0.891 (inactive).
Take `CCCC=C(CCC)[C@@H](NS(=O)(=O)CC)c1ccccc1`: the composite z-score in experiment [1] was found to be 0.903; in [2], 0.303; in experiment [3], 0.726; in [5] it was 0.601; in [6], 1.12; in [7], 0.167. Also, the composite z-score in experiment [8] was 0.388; in [9], -0.328; in experiment [10] it was 0.147. Further, the z-score in experiment [4] is -3.42 (inactive).
On to `COC(=O)[C@@]1(Cc2ccc(F)cc2)[C@H]2c3cc(C(=O)N(C)C)n(CCSCCO)c3C[C@H]2CN1C(=O)c1ccccc1`, for which the composite z-score came to 0.74 in experiment [1]; 0.983 in experiment [2]; 1.02 in experiment [3]; 0.438 in experiment [5]; 0.266 in experiment [6]; 0.168 in experiment [7]. Moreover, the composite z-score was 0.322 in [8], -0.0642 in experiment [9] and 0.655 in experiment [10]. Further, the z-score in experiment [4] was -1.22 (inactive).
